G9a block – inhibitors of human histone lysine methyltransferase G9a | 8.8% of 350,000 active | G9a H3K9 monomethylation, AlphaScreen, 2 h | AID 504332 | Q96KQ7 | Potency, µM (top dose mostly 102 µM), for the others: at the top dose activity, negative = inhibition, actives largely listed as inhibitors; note: potency is the fitted concentration of half-maximal effect; nearly all actives have a fitted effect of over 75% in size
Target sequence (Q96KQ7 913-1193 limits assumed): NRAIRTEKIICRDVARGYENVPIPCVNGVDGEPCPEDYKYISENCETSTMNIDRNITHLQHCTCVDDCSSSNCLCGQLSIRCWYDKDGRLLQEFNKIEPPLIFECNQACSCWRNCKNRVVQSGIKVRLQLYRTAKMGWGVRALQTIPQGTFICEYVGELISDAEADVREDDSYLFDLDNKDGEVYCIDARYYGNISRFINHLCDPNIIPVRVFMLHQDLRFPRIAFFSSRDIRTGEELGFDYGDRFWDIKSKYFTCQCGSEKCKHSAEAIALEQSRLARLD
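Signal arises when biotinylated H3K9 peptide, once monomethylated, bridges streptavidin donor and antibody-captured acceptor beads. Enzyme at 20 nM was preincubated 15 min with test compounds; peptide 500 nM and SAM 20 uM then reacted for 2 h.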
Sfp PPTase inh – Sfp phosphopantetheinyl transferase inhibition; Q9F4F7; Biochemical Sfp PPTase activity, qHTS; Potency, µM, for inactives: largest response in the series, negative = inhibition, hits mostly inhibitors; 3.5% of 310,000 active; AID 1490;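 note: the enzyme is Sfp with the accession as filed and its product quenches rhodamine fluorescence; potency is the fitted concentration of half-maximal effect; 0% = enzyme reaction without inhibitor and -100% = no enzyme wells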
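Reaction rates are the 30-min fluorescence difference (ex 525, em 598 nm) in wells containing 15 nM Sfp, 5 uM rhodamine-CoA and 12.5 uM BHQ-2-YbbR at pH 7.6 with 10 mM MgCl2.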
Coupling enz – inhibits coupling enzyme system, counter-screen for aldolase hits; 0.67% of 290,000 active; coupling enzyme system counterscreen, AmpLite Red fluorescence; activity change, negative = inhibition, % at 58.2 µM, hits read low; in the data active = activity change below about -30%
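Fluorescence at 525 nm excitation and 598 nm emission measured inhibition of the coupled detection system without aldolase. Compounds (at 57.5 uM final) were preincubated 10 min at room temperature with coupling enzyme reagent before a 20 min substrate/AmpLite Red step.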
Tau fibril ThT – tau fibrillization inhibition (ThT binding). P10636. recombinant tau K18 P301L, heparin-induced fibrillization, ThT fluorescence. Potency, µM (titrated, usually from 57.4 µM), for inactives: top-dose activity, negative = inhibition, most hits filed as inhibitors. 2.1% of 270,000 active. AID 1460; note: potency is the fitted concentration of half-maximal effect; nearly all actives have a fitted effect of over 55% in size
Target sequence (P10636 561-689 P618L limits assumed): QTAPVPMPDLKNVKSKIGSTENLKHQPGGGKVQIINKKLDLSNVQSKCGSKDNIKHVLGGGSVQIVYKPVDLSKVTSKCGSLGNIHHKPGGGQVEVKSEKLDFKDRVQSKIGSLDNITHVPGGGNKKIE
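Using a mix of unlabeled (15 uM) and Alexa 594-labeled (0.24 uM) tau K18 P301L, heparin-triggered fibrillization over 6 hr at 37 C was scored by ThT fluorescence.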
Tau fibril FP – tau fibrillization inhibition (FP). AID 1468. 0.39% of 280,000 active. P10636. Potency, µM (doses to about 57.7 µM), for the others: at the top dose activity, negative = inhibition, usual class: inhibitors. K18 P301L tau heparin fibrillization, Alexa594 FP, 6 h; note: potency is the fitted concentration of half-maximal effect; nearly all actives have a fitted effect of over 55% in size
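FP of Alexa 594-tau after heparin (20 uM) induction. Substrate: human K18 P301L, 15 uM unlabeled, 0.24 uM labeled. Buffer 100 mM sodium acetate pH 7. 6 hr, 37 C.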
Tau fluor cs – counter-screen for tau fibril formation inhibitors | tau K18 P301L Alexa594 fluorescence, heparin fibrillization | Potency, µM (titrated, usually from 57.7 µM), without a hit: top-dose activity change, negative = decrease | 0.93% of 280,000 active; note: potency is the fitted concentration of half-maximal effect; nearly all actives have a fitted effect of over 55% in size
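Human tau K18 P301L (15 uM unlabeled, 0.24 uM Alexa 594-labeled) in 100 mM sodium acetate pH 7 with 20 uM heparin, 6 hr at 37 C. ThT 30 uM added, 1 hr ambient; Alexa 594 FP and total fluorescence read at 555/632 nm.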
Starred values were filed as active, the others as inactive; ? = inconclusive; · = not tested or not shown; [ ] = remark or other dose. Sampled rows, rich in hits. Any-hit rate of the full collection: about 11%. Unless noted, calls come from the whole dose curve; as a rule, active = well fitted curve in the direction sought with a large enough effect; inconclusive = small, poorly fitted or top-dose-only effect, or another doubt; inactive = no such curve, though single readings can be large; an effect the other way counts as inactive or inconclusive. Unless noted, % is set by controls: 0 for no effect and ±100 for the full control effect.

SMILES | G9a block | Sfp PPTase inh | Coupling enz | Tau fibril ThT | Tau fibril FP | Tau fluor cs
Cc1cnc(C(=O)Nc2ccc(F)cc2)cn1 | -14%[12.7 µM] | 10% | -1 | 4% | -7% | 2%
COCCNCc1ccc(Cl)cc1Cl | ? | 3% | 3 | 9% | -9% | 4%
CCN(CC)S(=O)(=O)c1ccc(N2CCCC2)c(NC(=O)C2=NN(c3ccccc3)C(=O)CC2)c1 | 4%[2.33 µM] | · | · | · | · | ·
O=C(CCN1C(=O)c2ccccc2C1=O)CN1CCOCC1 | 50µM* | 9% | 0 | -1% | -5% | -3%
N#Cc1c(NC(=O)CCCC(=O)O)sc2c1CCCCC2 | 29%[59 µM] | 56µM* | -5 | -12% | 8% | -9%
O=C(O[C@@H]1Cc2c(O)cc(O)cc2OC1c1ccc(O)c(O)c1)c1cc(O)c(O)c(O)c1 (some centres undefined) | · | 50µM* | -2 | 16µM* | ? | 13µM*[quencher]
COc1ccc(N2CCN(C(=O)COc3ccc(Cl)cc3Cl)CC2)cc1 | 6.3µM* | 5% | 7 | -17% | 7% | -25%
COC(=O)C1Cc2c([nH]c3ccccc23)CN1C(C)=O (centres undefined) | 50µM* | -14% | -1 | · | · | ·
CC(=O)NC(c1ccco1)c1cc(Br)c2cccnc2c1O (centres undefined) | 8%[12.7 µM] | · | · | · | · | ·
CCN=c1scc(-c2cccs2)n1/N=C/c1cc(OC)ccc1O | ? | ? | -4 | ? | ? | ?
CN(C)c1ccc(/C=N/NC(=O)c2cnc3ccccc3c2)cc1 | 3% | 10% | 0 | 0.63µM* | -2% | -22%
COc1ccc(CNC(=O)c2ccc3c(c2)N(Cc2ccccc2)CCS3)cc1 | ? | · | · | -4% | 6% | ?
COC(=O)c1ccccc1NC(=O)c1nc(S(=O)(=O)Cc2ccccc2)ncc1Cl | -6% | -10% | · | · | · | ·
C#CCOc1c(Cl)cc(/C=C2/C(=O)ON=C2C)cc1OC | 40µM* | 56µM* | 5 | · | · | ·
CC1Cc2ccccc2N1C(=O)CSc1ncc(-c2ccc(F)cc2)n1C (centres undefined) | ? | -12% | 1 | -17% | 4% | -11%
CCOc1ccc(N(CC(=O)N2CCCC2)S(=O)(=O)c2ccc(F)cc2)cc1 | · | 0% | · | · | · | ·
COc1cc(S(=O)(=O)Nc2ccccc2C)ccc1Cl | 2%[12.7 µM] | -2% | 0 | -4% | 5% | -6%
CC(C)OCCCn1c(=NC(=O)c2ccncc2)c(C#N)cc2c(=O)n3ccccc3nc21 | ? | 10% | -1 | -8% | -2% | -8%
CC(C)CCC(CC(C)O)c1n[nH]c(=S)n1-c1ccccc1 (centres undefined) | 6.3µM* | -23% | 0 | 3% | -5% | 7%
COc1cc(CNn2cn[nH]c2=S)cc(Cl)c1OCc1ccc(F)cc1 | 5.6µM* | -4% | 2 | ? | 2% | -19%
COc1ccc(S(=O)(=O)n2nc(C)c(S(=O)(=O)N3CCCCCC3)c2C)cc1C | -3%[59 µM] | · | · | -1% | -1% | -1%
CCOc1ccc(NC(=O)CN(C)c2ccc(S(=O)(=O)N(C(C)C)C(C)C)cn2)cc1OCC | -4%[59 µM] | 13% | -1 | 3% | 9% | -19%
COc1ccc(C(=O)CSc2nc(C)cc(=O)[nH]2)cc1 | 25µM* | -1% | -1 | -5% | 5% | 1%
O=C(NNC(=O)C12CC3CC(CC(C3)C1)C2)c1ccncc1 | 40µM* | -7% | 2 | · | · | ·
O=C(O)c1ccc(N/N=C/c2ccc(-c3cc(Cl)ccc3Cl)o2)cc1 | -39% | -26% | 10 | · | -1%[0.0958 µM] | 10%[0.0958 µM]
COc1ccc(-c2cn3c(n2)sc2cc(C(=O)Nc4ccc(C)c(Cl)c4)ccc23)cc1 | 5%[59 µM] | · | · | -9% | -5% | -9%
O=c1n(Cc2ccccc2Cl)c2ccccc2c2nc(-c3ccccc3)nn12 | -4%[59 µM] | · | · | 3% | -7% | -12%

Screening results: PubChem, National Center for Advancing Translational Sciences (NCATS)
